The text below walks through data of ChEMBL document CHEMBL2218924, “A broad activity screen in support of a chemogenomic map for kinase signalling research and drug discovery” (Biochem J, 2013).

In assay [1] the target is Homeodomain-interacting protein kinase 3 (Homo sapiens) (UniProt Q9H422). The conditions noted are these: at 10 µM.
Assay [2] has as its target T1, Serine/threonine-protein kinase haspin (Homo sapiens) (UniProt Q8TF76).
T1 sequence (whole entry): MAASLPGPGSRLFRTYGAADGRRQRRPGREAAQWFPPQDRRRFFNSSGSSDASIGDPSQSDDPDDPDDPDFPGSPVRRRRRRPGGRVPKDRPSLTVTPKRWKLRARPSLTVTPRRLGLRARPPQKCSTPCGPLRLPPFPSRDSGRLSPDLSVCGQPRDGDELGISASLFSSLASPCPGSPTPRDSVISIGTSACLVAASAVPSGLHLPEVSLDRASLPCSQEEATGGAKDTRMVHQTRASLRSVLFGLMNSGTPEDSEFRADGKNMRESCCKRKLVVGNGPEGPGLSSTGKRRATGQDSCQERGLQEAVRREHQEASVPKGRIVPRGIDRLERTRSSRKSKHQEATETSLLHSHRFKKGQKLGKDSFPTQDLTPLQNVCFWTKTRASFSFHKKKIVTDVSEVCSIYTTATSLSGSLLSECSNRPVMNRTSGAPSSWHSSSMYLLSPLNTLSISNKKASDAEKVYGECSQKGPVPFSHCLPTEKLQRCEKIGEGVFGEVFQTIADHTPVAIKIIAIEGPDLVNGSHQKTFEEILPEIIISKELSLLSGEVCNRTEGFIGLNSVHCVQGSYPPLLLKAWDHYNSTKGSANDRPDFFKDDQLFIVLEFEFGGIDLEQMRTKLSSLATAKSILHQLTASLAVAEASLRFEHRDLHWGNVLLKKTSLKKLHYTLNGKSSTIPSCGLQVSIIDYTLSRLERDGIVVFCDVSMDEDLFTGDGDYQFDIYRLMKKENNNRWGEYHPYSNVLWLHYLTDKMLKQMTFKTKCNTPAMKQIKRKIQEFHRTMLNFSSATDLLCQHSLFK
Conditions: at 1 µM; call rule not given here.

Assay [3] addresses T1, Serine/threonine-protein kinase haspin (Homo sapiens). The conditions noted are these: at 10 µM.
Assay [4] concerns the target Tyrosine-protein kinase HCK (Homo sapiens) (UniProt P08631). The conditions noted are these: at 1 µM.
Assay [5] shares this target. The conditions noted are these: at 10 µM.
The target is the same in assay [6]. Conditions: at 1 µM. This is another data set of the same source.
For assay [7] the target is unchanged. The conditions noted are these: at 10 µM. This is another data set of the same source.
Assay [8] addresses T2, Protein kinase C zeta type (Homo sapiens) (UniProt Q05513).
T2 sequence (whole entry): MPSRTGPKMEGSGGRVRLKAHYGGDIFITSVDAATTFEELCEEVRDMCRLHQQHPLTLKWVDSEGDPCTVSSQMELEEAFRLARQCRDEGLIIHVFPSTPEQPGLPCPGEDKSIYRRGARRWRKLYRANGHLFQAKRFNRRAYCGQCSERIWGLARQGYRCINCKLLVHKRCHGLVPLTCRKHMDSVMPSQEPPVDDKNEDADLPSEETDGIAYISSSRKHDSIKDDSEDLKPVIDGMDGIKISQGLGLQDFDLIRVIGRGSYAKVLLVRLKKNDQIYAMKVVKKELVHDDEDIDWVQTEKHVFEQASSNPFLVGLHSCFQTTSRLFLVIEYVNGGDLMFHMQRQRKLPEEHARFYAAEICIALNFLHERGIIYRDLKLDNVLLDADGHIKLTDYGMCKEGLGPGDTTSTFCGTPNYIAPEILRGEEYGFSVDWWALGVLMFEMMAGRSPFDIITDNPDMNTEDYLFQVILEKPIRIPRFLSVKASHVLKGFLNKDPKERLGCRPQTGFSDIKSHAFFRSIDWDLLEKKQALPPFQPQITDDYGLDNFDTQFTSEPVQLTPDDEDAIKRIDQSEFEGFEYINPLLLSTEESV
The conditions noted are these: at 10 µM.

Assay [9] deals with Protein kinase C eta type (Homo sapiens) (UniProt P24723). Conditions: at 1 µM.
The target is the same in assay [10]. The conditions noted are these: at 10 µM.
In assay [11] the target is Protein kinase C theta type (Homo sapiens) (UniProt Q04759). Conditions: at 1 µM.
The target is the same in assay [12]. The conditions noted are these: at 10 µM.
The target of assay [13] is T3, Protein kinase C iota type (Homo sapiens) (UniProt P41743).
T3 sequence (whole entry): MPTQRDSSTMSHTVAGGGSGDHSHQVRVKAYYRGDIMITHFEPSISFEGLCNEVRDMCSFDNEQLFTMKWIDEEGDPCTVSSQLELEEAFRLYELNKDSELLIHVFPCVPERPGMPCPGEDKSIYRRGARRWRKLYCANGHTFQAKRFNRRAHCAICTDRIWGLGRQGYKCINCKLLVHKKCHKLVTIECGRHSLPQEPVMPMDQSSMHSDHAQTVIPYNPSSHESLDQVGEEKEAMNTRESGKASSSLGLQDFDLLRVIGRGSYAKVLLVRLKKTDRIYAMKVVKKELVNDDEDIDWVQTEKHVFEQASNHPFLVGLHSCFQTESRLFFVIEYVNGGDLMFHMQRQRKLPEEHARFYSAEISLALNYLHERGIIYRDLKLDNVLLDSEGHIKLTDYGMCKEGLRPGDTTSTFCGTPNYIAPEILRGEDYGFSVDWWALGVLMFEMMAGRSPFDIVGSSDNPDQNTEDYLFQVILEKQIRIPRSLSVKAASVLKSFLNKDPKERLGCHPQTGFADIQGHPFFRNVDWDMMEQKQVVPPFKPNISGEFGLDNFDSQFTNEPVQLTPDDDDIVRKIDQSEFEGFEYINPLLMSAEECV
The conditions noted are these: at 1 µM.

Assay [14] deals with T3, Protein kinase C iota type (Homo sapiens). Conditions: at 10 µM.
Assay [15] deals with T4, Serine/threonine-protein kinase D1 (Homo sapiens) (UniProt Q15139).
T4 sequence (whole entry): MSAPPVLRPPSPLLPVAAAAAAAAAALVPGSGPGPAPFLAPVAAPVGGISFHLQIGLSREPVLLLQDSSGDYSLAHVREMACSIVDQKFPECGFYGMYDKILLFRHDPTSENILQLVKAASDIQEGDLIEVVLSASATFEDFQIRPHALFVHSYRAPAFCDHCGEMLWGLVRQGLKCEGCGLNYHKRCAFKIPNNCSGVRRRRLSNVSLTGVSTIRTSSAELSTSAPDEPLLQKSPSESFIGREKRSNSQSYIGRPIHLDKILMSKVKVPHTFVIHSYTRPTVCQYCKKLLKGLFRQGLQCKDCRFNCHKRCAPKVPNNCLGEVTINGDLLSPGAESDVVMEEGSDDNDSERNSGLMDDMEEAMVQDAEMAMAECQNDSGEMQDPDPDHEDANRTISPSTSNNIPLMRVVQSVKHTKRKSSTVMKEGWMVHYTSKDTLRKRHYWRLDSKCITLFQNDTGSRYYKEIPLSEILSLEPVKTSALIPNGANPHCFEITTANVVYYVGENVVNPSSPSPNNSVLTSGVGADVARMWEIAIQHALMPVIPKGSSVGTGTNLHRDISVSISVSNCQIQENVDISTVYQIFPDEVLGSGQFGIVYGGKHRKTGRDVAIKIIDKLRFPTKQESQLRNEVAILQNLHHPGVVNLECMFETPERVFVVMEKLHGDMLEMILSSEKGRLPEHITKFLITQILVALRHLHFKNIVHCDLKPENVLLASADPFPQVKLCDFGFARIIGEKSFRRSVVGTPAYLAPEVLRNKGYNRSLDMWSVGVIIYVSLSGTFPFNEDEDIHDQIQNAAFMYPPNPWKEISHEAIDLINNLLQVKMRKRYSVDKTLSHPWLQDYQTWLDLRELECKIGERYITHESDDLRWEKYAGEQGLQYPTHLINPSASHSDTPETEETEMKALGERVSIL
The conditions noted are these: at 1 µM.

In assay [16] the target is T4, Serine/threonine-protein kinase D1 (Homo sapiens). The conditions noted are these: at 10 µM.
Assay [17] addresses T5, Serine/threonine-protein kinase D2 (Homo sapiens) (UniProt Q9BZL6).
T5 sequence (whole entry): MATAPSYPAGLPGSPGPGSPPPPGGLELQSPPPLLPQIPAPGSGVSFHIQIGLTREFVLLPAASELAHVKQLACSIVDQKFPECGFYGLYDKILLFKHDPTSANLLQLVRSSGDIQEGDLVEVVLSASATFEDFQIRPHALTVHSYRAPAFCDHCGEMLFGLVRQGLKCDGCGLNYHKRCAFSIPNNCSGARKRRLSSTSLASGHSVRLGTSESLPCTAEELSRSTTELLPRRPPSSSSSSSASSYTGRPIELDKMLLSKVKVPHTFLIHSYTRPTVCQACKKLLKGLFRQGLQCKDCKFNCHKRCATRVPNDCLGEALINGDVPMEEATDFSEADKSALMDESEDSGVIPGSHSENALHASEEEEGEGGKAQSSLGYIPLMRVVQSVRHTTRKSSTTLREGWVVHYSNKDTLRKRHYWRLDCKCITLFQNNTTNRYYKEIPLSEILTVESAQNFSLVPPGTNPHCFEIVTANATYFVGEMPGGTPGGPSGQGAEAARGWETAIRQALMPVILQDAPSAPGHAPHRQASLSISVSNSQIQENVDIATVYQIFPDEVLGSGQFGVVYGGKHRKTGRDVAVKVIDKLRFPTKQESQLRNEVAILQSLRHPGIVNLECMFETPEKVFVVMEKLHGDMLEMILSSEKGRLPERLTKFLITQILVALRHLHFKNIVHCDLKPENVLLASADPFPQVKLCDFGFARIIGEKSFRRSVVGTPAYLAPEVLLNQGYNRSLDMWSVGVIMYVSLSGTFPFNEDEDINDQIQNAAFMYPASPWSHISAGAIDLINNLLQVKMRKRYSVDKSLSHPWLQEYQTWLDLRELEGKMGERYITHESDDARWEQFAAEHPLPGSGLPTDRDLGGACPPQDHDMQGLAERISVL
Conditions: at 1 µM.

Assay [18] concerns the target T5, Serine/threonine-protein kinase D2 (Homo sapiens). The conditions noted are these: at 10 µM.
Assay [19] deals with Insulin-like growth factor 1 receptor (Homo sapiens) (UniProt P08069). The conditions noted are these: at 1 µM.
For assay [20] the target is unchanged. The conditions noted are these: at 10 µM.

Protein kinase C theta type (Homo sapiens), sequence (Q04759 whole entry, looked up): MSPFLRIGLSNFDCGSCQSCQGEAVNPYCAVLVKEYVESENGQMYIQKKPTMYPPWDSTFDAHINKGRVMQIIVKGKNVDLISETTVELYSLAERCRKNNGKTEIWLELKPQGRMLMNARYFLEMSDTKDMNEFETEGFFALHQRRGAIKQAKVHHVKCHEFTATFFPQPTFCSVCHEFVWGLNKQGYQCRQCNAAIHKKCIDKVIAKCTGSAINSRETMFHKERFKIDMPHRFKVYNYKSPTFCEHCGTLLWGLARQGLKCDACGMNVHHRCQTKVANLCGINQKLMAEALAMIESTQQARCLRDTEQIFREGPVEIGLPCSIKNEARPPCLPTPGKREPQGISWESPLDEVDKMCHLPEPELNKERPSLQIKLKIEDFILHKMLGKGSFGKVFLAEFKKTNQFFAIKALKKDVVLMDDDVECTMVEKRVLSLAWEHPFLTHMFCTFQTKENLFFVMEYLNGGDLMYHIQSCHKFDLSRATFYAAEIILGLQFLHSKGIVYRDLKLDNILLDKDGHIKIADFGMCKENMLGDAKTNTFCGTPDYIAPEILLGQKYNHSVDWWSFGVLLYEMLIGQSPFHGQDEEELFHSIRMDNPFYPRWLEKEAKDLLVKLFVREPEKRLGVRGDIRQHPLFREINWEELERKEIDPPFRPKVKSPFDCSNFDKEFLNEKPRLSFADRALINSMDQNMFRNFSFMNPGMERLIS
Insulin-like growth factor 1 receptor (Homo sapiens), sequence (P08069 31-736 limits assumed): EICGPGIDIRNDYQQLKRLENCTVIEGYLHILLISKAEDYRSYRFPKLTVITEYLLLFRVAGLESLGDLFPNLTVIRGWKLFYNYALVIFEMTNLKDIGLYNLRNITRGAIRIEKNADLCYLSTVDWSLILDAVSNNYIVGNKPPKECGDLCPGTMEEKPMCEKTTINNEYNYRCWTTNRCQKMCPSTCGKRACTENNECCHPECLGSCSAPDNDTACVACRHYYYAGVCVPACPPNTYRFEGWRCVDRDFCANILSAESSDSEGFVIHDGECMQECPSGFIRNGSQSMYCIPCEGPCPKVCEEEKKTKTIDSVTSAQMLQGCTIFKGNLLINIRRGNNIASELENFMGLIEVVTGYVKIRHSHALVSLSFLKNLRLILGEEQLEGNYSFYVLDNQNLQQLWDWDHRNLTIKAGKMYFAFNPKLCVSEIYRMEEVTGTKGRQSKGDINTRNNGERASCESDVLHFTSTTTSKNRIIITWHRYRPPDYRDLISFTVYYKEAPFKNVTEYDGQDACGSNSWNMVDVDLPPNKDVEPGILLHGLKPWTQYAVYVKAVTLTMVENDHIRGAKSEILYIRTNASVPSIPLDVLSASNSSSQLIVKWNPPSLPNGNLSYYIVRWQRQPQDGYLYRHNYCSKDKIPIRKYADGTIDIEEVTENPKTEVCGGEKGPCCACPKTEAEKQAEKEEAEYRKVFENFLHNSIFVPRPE
Insulin-like growth factor 1 receptor (Homo sapiens), sequence (P08069 741-1367 limits assumed): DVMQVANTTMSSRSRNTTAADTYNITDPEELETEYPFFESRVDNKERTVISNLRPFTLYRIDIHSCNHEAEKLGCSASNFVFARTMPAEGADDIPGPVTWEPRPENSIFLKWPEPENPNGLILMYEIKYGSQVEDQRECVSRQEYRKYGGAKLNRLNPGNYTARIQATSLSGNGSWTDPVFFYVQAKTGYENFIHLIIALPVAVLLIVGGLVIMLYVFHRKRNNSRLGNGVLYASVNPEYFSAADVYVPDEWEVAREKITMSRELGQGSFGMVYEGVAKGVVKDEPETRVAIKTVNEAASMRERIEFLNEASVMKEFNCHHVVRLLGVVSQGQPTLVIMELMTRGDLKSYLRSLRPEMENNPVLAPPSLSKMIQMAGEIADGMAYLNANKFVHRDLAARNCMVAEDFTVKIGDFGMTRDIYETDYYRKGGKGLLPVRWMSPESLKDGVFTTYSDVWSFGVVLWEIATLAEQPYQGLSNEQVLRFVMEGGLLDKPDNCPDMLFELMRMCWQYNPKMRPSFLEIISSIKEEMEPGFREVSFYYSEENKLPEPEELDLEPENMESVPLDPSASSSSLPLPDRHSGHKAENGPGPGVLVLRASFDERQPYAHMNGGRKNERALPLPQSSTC
Tyrosine-protein kinase HCK (Homo sapiens), sequence (P08631 2-526 limits assumed): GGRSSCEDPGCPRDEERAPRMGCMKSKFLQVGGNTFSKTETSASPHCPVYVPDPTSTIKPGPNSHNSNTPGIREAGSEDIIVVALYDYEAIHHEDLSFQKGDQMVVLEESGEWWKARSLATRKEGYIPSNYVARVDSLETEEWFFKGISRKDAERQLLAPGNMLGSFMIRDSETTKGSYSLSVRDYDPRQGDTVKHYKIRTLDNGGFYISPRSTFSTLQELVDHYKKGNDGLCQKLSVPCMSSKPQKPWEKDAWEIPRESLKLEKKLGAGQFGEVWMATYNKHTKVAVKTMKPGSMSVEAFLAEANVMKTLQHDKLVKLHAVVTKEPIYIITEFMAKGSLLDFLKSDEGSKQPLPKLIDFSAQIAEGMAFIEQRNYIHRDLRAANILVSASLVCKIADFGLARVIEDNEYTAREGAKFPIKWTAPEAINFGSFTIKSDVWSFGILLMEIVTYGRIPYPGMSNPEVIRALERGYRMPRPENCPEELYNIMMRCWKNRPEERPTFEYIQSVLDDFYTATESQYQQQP
Homeodomain-interacting protein kinase 3 (Homo sapiens), sequence (Q9H422 whole entry, looked up): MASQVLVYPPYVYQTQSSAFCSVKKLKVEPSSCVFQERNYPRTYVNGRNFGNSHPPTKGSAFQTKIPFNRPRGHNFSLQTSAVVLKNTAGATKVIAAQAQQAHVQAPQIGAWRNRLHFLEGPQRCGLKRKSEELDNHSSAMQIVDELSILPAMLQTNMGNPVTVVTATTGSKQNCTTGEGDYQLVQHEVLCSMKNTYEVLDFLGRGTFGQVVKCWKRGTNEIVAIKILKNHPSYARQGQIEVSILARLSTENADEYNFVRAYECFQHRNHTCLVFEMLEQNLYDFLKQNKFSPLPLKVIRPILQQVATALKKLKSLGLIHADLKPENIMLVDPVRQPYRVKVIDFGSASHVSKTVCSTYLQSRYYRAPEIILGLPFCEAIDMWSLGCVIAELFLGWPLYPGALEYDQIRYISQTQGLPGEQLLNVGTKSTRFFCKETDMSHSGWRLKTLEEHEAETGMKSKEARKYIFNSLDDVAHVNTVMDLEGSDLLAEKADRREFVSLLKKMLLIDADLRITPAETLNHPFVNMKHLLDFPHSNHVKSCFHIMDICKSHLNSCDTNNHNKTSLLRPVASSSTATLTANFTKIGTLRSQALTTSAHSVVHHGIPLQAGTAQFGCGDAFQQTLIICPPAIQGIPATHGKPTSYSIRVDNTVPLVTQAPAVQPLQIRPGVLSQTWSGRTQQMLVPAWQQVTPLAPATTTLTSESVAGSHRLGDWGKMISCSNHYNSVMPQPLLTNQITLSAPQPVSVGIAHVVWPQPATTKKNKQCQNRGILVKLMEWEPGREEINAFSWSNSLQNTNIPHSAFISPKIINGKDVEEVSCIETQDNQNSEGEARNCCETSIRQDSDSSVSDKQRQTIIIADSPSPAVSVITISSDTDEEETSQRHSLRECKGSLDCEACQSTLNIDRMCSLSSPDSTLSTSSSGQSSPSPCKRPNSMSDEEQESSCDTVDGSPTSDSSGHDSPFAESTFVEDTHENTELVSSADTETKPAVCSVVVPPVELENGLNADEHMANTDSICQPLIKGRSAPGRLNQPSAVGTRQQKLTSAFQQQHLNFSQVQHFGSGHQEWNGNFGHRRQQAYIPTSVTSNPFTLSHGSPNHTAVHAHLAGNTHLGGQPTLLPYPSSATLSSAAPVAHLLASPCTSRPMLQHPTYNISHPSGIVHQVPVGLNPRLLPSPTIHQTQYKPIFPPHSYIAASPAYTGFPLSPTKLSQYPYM
Protein kinase C eta type (Homo sapiens), sequence (P24723 whole entry): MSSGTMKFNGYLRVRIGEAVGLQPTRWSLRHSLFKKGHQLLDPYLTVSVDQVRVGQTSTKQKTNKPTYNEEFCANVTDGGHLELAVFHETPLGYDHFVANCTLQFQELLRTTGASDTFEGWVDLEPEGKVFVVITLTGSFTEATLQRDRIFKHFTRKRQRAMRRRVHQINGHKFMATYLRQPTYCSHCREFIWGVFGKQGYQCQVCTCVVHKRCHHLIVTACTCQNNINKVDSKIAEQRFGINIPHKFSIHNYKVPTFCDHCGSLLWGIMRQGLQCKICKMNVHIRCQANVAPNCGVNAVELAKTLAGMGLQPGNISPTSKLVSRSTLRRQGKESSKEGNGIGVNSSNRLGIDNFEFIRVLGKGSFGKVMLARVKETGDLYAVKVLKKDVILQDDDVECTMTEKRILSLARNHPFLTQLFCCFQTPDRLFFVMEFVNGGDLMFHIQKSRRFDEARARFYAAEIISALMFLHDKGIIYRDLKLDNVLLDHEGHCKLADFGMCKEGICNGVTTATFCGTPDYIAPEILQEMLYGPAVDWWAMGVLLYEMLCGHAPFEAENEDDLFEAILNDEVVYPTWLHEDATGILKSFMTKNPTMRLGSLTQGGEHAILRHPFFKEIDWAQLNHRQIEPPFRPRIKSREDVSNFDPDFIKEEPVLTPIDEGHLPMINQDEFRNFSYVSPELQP

For `O=C(O)/C=C/c1cc(Br)c(Br)c(Br)c1Br`, the residual activity in assay [1] is 54%; in assay [2], 79%; in assay [3], 71%; in assay [4], 59%; in assay [5] it was 48%; in assay [6], 107%. Further, the residual activity in assay [7] amounted to 106%; in [8] it was 88%; in assay [9], 100%; in assay [10] it was 79%; in assay [11], 100%; in assay [12], 90%. Moreover, the residual activity in assay [13] was 96% (inactive); in assay [14], 100%; in assay [15], 109%; in assay [16] it was 64%; in assay [17], 102%; in assay [18], 97%.

`Cn1c2ccccc2c2c3c(c4c5ccccc5n(CCC#N)c4c21)CNC3=O`: the residual activity in assay [2] turned out to be 11%; in assay [3] it was 8%; in assay [4], 31%; in [5], 9%; in [6], 69%; in assay [7] it was 58%. The residual activity was 145% in assay [19]; 104% in assay [20]; 108% in assay [8]; 72% in assay [9]; 60% in assay [10]; 5% in assay [15]. For the same compound, in [16], the residual activity was determined as 12%.

As for `N#Cc1c(NC(=O)c2cccc3ccccc23)sc2c1CCCC2`, the residual activity in assay [1] is 99%; in assay [2] it was 82%; in [3] it was 64%; in [4] it was 63%; in [5], 55%; in assay [19] it was 136%. Moreover, the residual activity was determined as 128% in [20]; 100% in assay [8]; 91% in assay [9]; 92% in assay [10]; 92% in [15]; 83% in assay [16]. In addition, in [18], the residual activity stood at 93%.

Consider `CN(C)S(=O)(=O)c1ccc2c(c1)/C(=C/c1cc3c([nH]1)CCCC3)C(=O)N2`, for which the residual activity in assay [1] was determined as 86%; in assay [2], 127%; in assay [4], 10%; in assay [5], 10%; in assay [6] it was 73%; in assay [7], 74%. Further, the residual activity in [20] is 134%; in assay [11], 93%; in [12], 72%; in assay [13], 99% (inactive); in assay [14], 114%; in assay [15] it was 91%.

In the case of `O=C(c1cc2cc(O)ccc2[nH]1)c1cc2cc(O)ccc2[nH]1`, the residual activity in assay [1] came out at 25%; in assay [2], 39%; in [3], 7%; in assay [4], 23%; in [5] it was 5%; in assay [6], 8%. Also, the residual activity in assay [7] was 3%; in assay [19] it was 65%; in assay [20], 63%; in [10] it was 77%; in assay [11], 83%; in assay [12] it was 67%. In addition, the values for the residual activity in assay [15] and in [16] were 80% and 23%, respectively.

In the case of `O=C1C(Cl)=C(N2C(=O)CCC2=O)C(=O)c2ccccc21`, the residual activity in [1] is 86%; in assay [2], 96%; in assay [4], 71%; in assay [5], 63%; in [6] it was 91%; in [19], 93%. Also, the residual activity in assay [20] was 130%; in assay [9], 68%; in assay [10], 24%; in [11], 92%; in [12] it was 85%; in assay [13], 118% (inactive). For the same compound, the residual activity in [14] was 55%; in assay [15], 72%; in assay [16] it was 76%; in assay [17], 99%; in [18] it was 100%.

As for `Oc1cccc(-c2nc(N3CCOCC3)c3oc4ncccc4c3n2)c1`, the residual activity in assay [1] came out at 59%; in assay [2] it was 76%; in assay [3], 32%; in assay [5] it was 68%; in [19], 131%; in [11] it was 84%. Further, the residual activity in [12] was 86%; in [13] it was 89% (inactive); in assay [15], 97%; in assay [16], 89%.

With `CCCCc1c(-c2ccc(OC)cc2)[nH]c2nccnc12`, the residual activity came to 110% in assay [1]; 77% in [2]; 27% in assay [3]; 60% in [4]; 24% in assay [5]; 75% in [6]. In addition, the residual activity in [7] was 81%; in assay [19], 109%; in [20], 136%; in assay [8] it was 103%; in [11], 90%; in assay [12], 83%. In addition, the residual activity in assay [13] was 112% (inactive); in assay [15], 121%; in assay [16], 84%.
